Screening results from PubChem BioAssay.
cytoskel mod: cytoskeleton assembly modification; HUVEC TNFa F-actin phalloidin imaging, high content; inhibition, % at 2 µM; 0.18% of 91,000 active; AID 836;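 active = inhibition above the batch mean plus 3 SD and confirmed as a hit by visual image inspection, cut at about 30% in these data, passing the limit was not always enough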
ERa coact pot: ER-alpha (human) coactivator binding potentiation | AID 639 | TR-FRET ERalpha-LBD/SRC-Cy5 coactivator binding, 2 h; 100 = basal binding, no effect | coactivator binding (% of control), % at 25.6 µM | P03372 | 1.3% of 86,000 active; in the data active = activity above about 200%;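 note: binding measured in presence of low estradiol as agonist stimulus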
Calb biofilm kill: kills Candida albicans biofilms; C. albicans biofilm + clotrimazole, Alamar Blue; inhibition, % at 6 µM; 0.14% of 85,000 active;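 active = inhibition above 20%; inactive = inhibition below 20%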;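 note: preformed 24 hr biofilms exposed to compound for 48 hr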
ERb SRC1 inh: ER-beta (human) coactivator binding inhibition. Q92731. inhibition, % at 25.6 µM. 1.3% of 86,000 active. TR-FRET ER-beta LBD / SRC1-Cy5 peptide binding; receptor agonist-loaded with 1 µM estradiol;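 active = compounds whose percent inhibition of the receptor-coactivator binding signal exceeds about 50% in the single-dose screen, limit read from the data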
Target sequence (Q92731 whole entry, looked up, the tested form may be a part): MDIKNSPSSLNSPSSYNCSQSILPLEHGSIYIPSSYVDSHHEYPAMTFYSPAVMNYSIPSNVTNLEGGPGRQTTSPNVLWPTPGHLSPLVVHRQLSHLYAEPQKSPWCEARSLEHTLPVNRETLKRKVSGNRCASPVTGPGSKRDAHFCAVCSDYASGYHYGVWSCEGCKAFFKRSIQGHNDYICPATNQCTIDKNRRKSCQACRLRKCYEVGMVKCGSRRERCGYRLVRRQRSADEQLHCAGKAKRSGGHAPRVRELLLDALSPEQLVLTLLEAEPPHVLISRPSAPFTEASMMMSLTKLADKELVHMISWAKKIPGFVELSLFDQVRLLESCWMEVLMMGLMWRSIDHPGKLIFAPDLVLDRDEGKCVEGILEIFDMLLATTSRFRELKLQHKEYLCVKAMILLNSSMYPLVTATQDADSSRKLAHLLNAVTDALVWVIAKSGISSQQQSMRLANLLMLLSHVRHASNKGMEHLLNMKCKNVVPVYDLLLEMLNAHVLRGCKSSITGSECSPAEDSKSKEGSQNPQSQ
ERa SRC1 inh: blocks coactivator binding to human estrogen receptor alpha; P03372; TR-FRET ER-alpha LBD / SRC-1 peptide, estradiol-bound; inhibition, % at 25.6 µM; 1.7% of 86,000 active; AID 629; in the data active = inhibition above about 50%
E-sel TNF inh: blocks E-selectin expression induced by TNF alpha | inhibition, % at 2 µM | 0.71% of 120,000 active | HUVEC TNFa-induced E-selectin immunofluorescence, high content | AID 1246;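 active = inhibition above the batch mean plus 3 SD, and confirmed as a hit on visual image review, cut at about 43% in these data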
Numbers stand for hits; i = inactive; nt = no result shown; [ ] = another dose, or the depositor's remark. Most compounds without a hit are left out; they make up all but 2.9% or so of the library.

SMILES	cytoskel mod	ERa coact pot	Calb biofilm kill	ERb SRC1 inh	ERa SRC1 inh	E-sel TNF inh
Cc1cccc2nc(COc3ccc(Cl)c4cccnc34)cn12	nt	nt	nt	nt	nt	i
COc1cccc(CNC(=O)C2CCN(S(=O)(=O)N3CCCCC3)CC2)c1	i	i	i	i	i	i
O=C(Nc1nc(-c2ccc(S(=O)(=O)N3CCCCCC3)cc2)cs1)c1cccs1	i	570[fluorescence artefact?]	i	i	i	i
O=C(Nc1ccc(Cl)cc1)c1cc2nc(-c3ccco3)cc(C(F)(F)F)n2n1	i	i	i	i	i	78
O=C1OC(Nc2ccc3c(c2)OCO3)c2ccccc21 (stereo not given)	i	i	i	52	i	nt
CCOc1ccccc1-c1nc(-c2cc3ccccc3nc2OC)no1	i	i	i	67	i	i
NC(=O)Cc1c[nH]c2cccc(O)c12	nt	i	i	93[fluorescence artefact?]	73[fluorescence artefact?]	i
CN1CCN(S(=O)(=O)c2ccc(Cc3ccc(S(=O)(=O)N4CCN(C)CC4)cc3)cc2)CC1	i	i	i	i	i	nt
Cc1cc(C)c2c(n1)nn1c(N3CCN(c4ccccc4C)CC3)cc(C)nc21	i	401.8[fluorescence artefact?]	i	i	i	i
COc1ccccc1-c1nn2c(-c3ccco3)nnc2s1	i	i	i	i	i	i
COc1cc(NC(=O)c2cccs2)c(C(=O)OCC(=O)NCc2ccco2)cc1OC	nt	i	i	i	79	i
Cc1ccc(NS(=O)(=O)c2ccc(OCC(=O)NCc3ccco3)cc2)cc1	i	i	i	i	i	i
Cc1ccc(CNCC(O)(c2ccccc2)c2ccc(Cl)cc2)cc1 (stereo not given)	nt	nt	nt	nt	nt	67
CC(C)(C)NC(=O)C(c1ccc(O)cc1)N(C(=O)Cn1nnc(-c2ccc(F)cc2)n1)c1ccccc1F (stereo not given)	nt	nt	nt	nt	nt	i
COc1ccc(C(=O)NCC(=O)OCC(=O)c2ccc3c(c2)OCCO3)cc1	i	nt	nt	nt	nt	i
O=C(Nc1nc(-c2cccs2)cs1)c1cccc(S(=O)(=O)N2CCCCC2)c1	i	233	i	i	i	i
CCOc1ccc(CCNS(=O)(=O)c2cccc3nsnc23)cc1OCC	i	i	i	i	i	i
Cc1csc(NC(=O)c2nc(-c3ccccc3)n(-c3ccccc3)n2)n1	nt	i	i	i	i	i
Cc1nn(S(=O)(=O)c2cccs2)c(C)c1Sc1ccc([N+](=O)[O-])cc1	i	nt	nt	nt	nt	i
N#Cc1c(N)c(C(=O)c2ccccc2)n2c1CCCC2	i	i	i	i	i	i
Cc1noc(C)c1COc1ccc(C(=O)OCC(=O)NCCN2C(=O)CSC2=O)cc1	nt	nt	nt	nt	nt	i
Cc1ccc[n+](C(C)C(=O)Nc2ccc(C)c([N+](=O)[O-])c2)c1 (stereo not given)	i	nt	nt	nt	nt	i
Cn1ccnc1SCC(=O)Nc1sccc1C#N	i	i	i	i	66.8[fluorescence artefact?]	nt
Cc1sc2ncnc(SCC(=O)NCC(C)C)c2c1C	i	nt	nt	nt	nt	i
CC(C)[C@H](NC(=O)c1ccc(F)cc1)C(=O)NC1=NCCS1	nt	nt	nt	nt	nt	i
SMILES	cytoskel mod	ERa coact pot	Calb biofilm kill	ERb SRC1 inh	ERa SRC1 inh	E-sel TNF inh
COc1ccc(N(CC(=O)NCc2ccco2)S(=O)(=O)c2ccc(OC)c(OC)c2)cc1	nt	i	i	54[fluorescence artefact?]	i	nt
O=C(NN=C1CCN(Cc2ccccc2)CC1)c1ccccc1	nt	nt	nt	nt	nt	68
NC(=O)c1cccc2c1C(=O)N(C1CCCCC1)C2	i	i	i	53	53[fluorescence artefact?]	nt
Cc1ccc(OCC(=O)OCC(=O)c2c(N)n(C)c(=O)n(C)c2=O)cc1C	nt	i	i	i	i	i
O=C1CCCC2=C1C(c1ccsc1)CC(=O)N2c1ccccc1 (stereo not given)	i	i	i	i	i	i
CCSc1cnn(-c2ccccc2)c(=O)c1SCC	i	i	i	i	i	i
Cc1ccc(CNC(=O)c2cc3c(C)nc4ccccc4c3o2)cc1	i	i	i	i	57[fluorescence artefact?]	nt
CC(=O)c1ccc(NCC(=O)N2CCN(c3ccccc3)CC2)cc1	i	i	i	57	85	i
COc1cccc(OC)c1C(=O)NC(=S)Nc1ccc2c(c1)Cc1ccccc1-2	i	202	i	i	i	i
Cc1ccc(CC(=O)NCc2ccc3c(c2)OCO3)cc1	i	i	i	i	i	i
O=C(CSc1nnnn1-c1ccccc1)Nc1nsc(-c2ccccc2)n1	i	i	i	i	i	i
COc1cccc(NC(=O)c2nn(C)cc2Br)c1	i	i	i	i	i	i
COc1ccc2cc(CN(CC3COCCO3)S(=O)(=O)c3ccc(Cl)cc3)c(=O)[nH]c2c1 (stereo not given)	i	234[fluorescence artefact?]	i	i	i	i
Cc1nc2ccccc2c(=O)n1/N=C/c1c(O)ccc2oc3c(c12)CCCC3	nt	i	i	i	80	nt
CC(=O)NC(C)C(=O)OCC(=O)Nc1ccc(Br)cc1 (stereo not given)	i	i	i	i	77.6	i
CCOc1ccc(CN(C)CCc2ccccn2)cc1	nt	nt	nt	nt	nt	i
CCCCOc1ccccc1Cn1c(=O)oc2ccc(C)cc21	i	nt	nt	nt	nt	i
O=C(Cn1ncc2c(=O)oc3ccccc3c21)NC1CC1	i	nt	nt	nt	nt	i
Cc1cc(NC(=O)c2ccccc2F)n(-c2nc3ccccc3[nH]2)n1	i	i	i	52[fluorescence artefact?]	53[fluorescence artefact?]	i
N#Cc1c(NC(=O)CSc2ncnc3sccc23)oc(-c2ccco2)c1-c1ccco1	i	i	i	73[fluorescence artefact?]	90[fluorescence artefact?]	i
O=C(CSc1ncnc2c1oc1ccccc12)Nc1cccc(F)c1	i	370[fluorescence artefact?]	i	50[fluorescence artefact?]	i	nt
COc1ccccc1C(=O)Nc1sc2c(c1C(=O)NCc1ccco1)CCCC2	i	i	i	i	i	i
Cc1cccc(/C=N\NC(=O)c2sccc2-n2cccc2)c1	i	nt	nt	nt	nt	i
CCOc1ccc2nc(NCCNC(=O)Nc3cccc(C)c3)c(C#N)cc2c1	i	i	i	i	51[fluorescence artefact?]	nt
O=C(Nc1cccnc1N1CCOCC1)c1cc2ccccc2oc1=O	nt	i	i	i	i	nt
SMILES	cytoskel mod	ERa coact pot	Calb biofilm kill	ERb SRC1 inh	ERa SRC1 inh	E-sel TNF inh
CCN(CC)S(=O)(=O)c1ccc(=O)[nH]c1	nt	nt	nt	nt	nt	i
O=c1oc2ccccc2cc1-c1ccc(O)cc1	nt	nt	nt	nt	nt	i
CCSc1nc2ccccc2n1C(=O)/C=C/c1ccc(OC)c(OC)c1	nt	nt	nt	nt	nt	100.0
O=C(Nc1nccs1)C1CCN(S(=O)(=O)c2cccnc2)CC1	i	i	21.1	i	i	nt
O=C(CSc1nnc(-c2ccc(O)cc2)n1Cc1ccco1)c1ccccc1	i	i	i	i	i	i
CCCSc1nnc(NC(=O)Nc2ccc(F)cc2)s1	nt	247	i	i	i	i
O=C(CSc1nnc(-c2ccccn2)n1Cc1ccco1)c1ccc(-c2ccccc2)cc1	nt	228[fluorescence artefact?]	i	i	i	i
CCOc1cc2[nH]c(=O)n(CCC(=O)N3CCN(c4ccccc4OC)CC3)c(=O)c2cc1OCC	i	i	i	i	i	i
CCn1c(SCC(=O)c2ccc(CNC(C)=O)o2)nnc1-c1cccs1	i	i	i	i	58	nt
COCCN1CN(S(=O)(=O)c2ccccc2)c2nc3ccccc3nc21	nt	i	i	i	i	63
